Screening data: PubChem BioAssay, several laboratories
Compounds with a hit are over-represented: about 4.3% of the library has one in this group of screens.
Wnt bcat act – activates Wnt/beta-catenin signaling in a reporter cell assay. activator, plate reader. AID 743398. 300,000 compounds, 1.2% hits. activation, % at 9.35 µM; in the data active means activation above about 30%, passing the limit was not always enough; inconclusive means no clear call, values can overlap the other calls;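 further: 0% = neutral control wells and 100% = positive control wells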
SMARCA2 activ – increases SMARCA2 function in MMTV reporter cells. MG213 cells, MMTV-luciferase reporter, dexamethasone, overnight. activation, % at 9.1 µM. 370,000 compounds, 1% hits. AID 652017; in the data active means activation above about 7.8%;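 further: 0% = vehicle wells and 100% = reference activator wells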
HSF1 inhib – HSF1 inhibition; NIH3T3-HGL HSE-luciferase, MG132-induced, luminescence 8 h; active compounds read low; activity change, negative = inhibition, % at 7.5 µM (by protocol); 300,000 compounds, 0.77% hits; AID 2098;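 active means more than half of replicate wells show activity change below -50%, luminescence cut by over half; inconclusive means some wells, but at most half, below -50%; inactive means no replicate well below -50%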;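 further: luciferase reports HSF-1 transcriptional activity via heat shock element; 0% = median of DMSO wells and -100% = zero luminescence signal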
HSF1 activator – increases HSF-1 driven luciferase reporter signal | NIH3T3-HGL HSF-1 luciferase reporter, MG132, 8 h; 100% = twice DMSO control signal | activation, % at 9 µM | 300,000 compounds, 1.7% hits | AID 504408;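 active means mean replicate activation of at least 50% with a set share of replicates each reaching 50%; inconclusive means only one of those two conditions met; inactive means mean below 50% and too few replicates reaching it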;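 further: 0% = median of the neutral control wells and 100% = twice that signal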
esBAF inh – blocks esBAF chromatin remodeling in mouse ES cells. Bmi1-luciferase knock-in reporter, 24 h; 100% = twice the neutral-well signal. reporter increase, % at 12.5 µM. 350,000 compounds, 2% hits; in the data active means activation above about 40%; inconclusive means no clear call, values can overlap the other calls;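 further: 0% = median of the plate's neutral control wells and 100% = double that signal; a rise in the Bmi1 reporter signal indicates esBAF inhibition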
MITF act – MITF TRPM1 promoter activation in melanoma cells | AID 588334 | 300,000 compounds, 0.75% hits | activation, % at 12.5 µM | SK-MEL-5 TRPM1-promoter luciferase, 24 h; % of positive control, neutral wells = 0;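 active means mean activation of at least 80% with every replicate also reaching 80%; inconclusive means mean reaches 80% but some replicate falls short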;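 further: 0% = neutral control wells and 100% = parthenolide positive control wells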
Starred values were filed as active, the others as inactive; ? = inconclusive; · = no result shown.

SMILES	Wnt bcat act	SMARCA2 activ	HSF1 inhib	HSF1 activator	esBAF inh	MITF act
CN1C(=O)NC(c2ccccc2)(C(F)(F)F)S/C1=C(/C#N)c1nnc(N2CCOCC2)n1-c1ccccc1 (stereo unspecified)	67*	-1	13	32	·	-4
O=C(COC(=O)C1CC2CCCC(C1)C2=O)Nc1ccc(F)c(Cl)c1 (stereo unspecified)	-1	0	·	·	3	-1
Cc1ccc(S(=O)(=O)Nc2cccc3c2O[C@@H](CN(C)Cc2ccc(Oc4ccccc4)cc2)[C@@H](C)CN([C@@H](C)CO)C3=O)cc1	·	·	·	·	-2	·
CCOC(=O)c1ccc(N=Cc2nc(-c3ccccc3)oc2OC(C)=O)cc1	·	-3	8	21	15	-15
COc1ccc(-n2c(=S)[nH]c3cc(C(=O)Nc4ccc(F)cc4)ccc3c2=O)c(OC)c1	-6	-2	68	87*	8	-40
CCCn1nnc(NC(=O)c2ccc(Br)cc2)n1	-4	4	16	18	35	57
O=C(CN(c1cccc(C(F)(F)F)c1)S(=O)(=O)c1ccc(Cl)c([N+](=O)[O-])c1)NCc1ccccc1	4	2	6	14	·	-10
COc1ccc(S(=O)(=O)N(C)C[C@@H]2OCCCC[C@@H](C)Oc3ccc(NS(=O)(=O)c4cn(C)cn4)cc3C(=O)N([C@H](C)CO)C[C@H]2C)cc1	·	·	·	·	3	·
CCC(=O)Nc1cc(C(=O)OCC(=O)c2ccccc2Cl)ccc1C	35*	0	18	42	64*	·
CCCCCOC(=O)C1=C(C)NC(=O)NC1c1ccc([N+](=O)[O-])cc1 (stereo unspecified)	0	-2	37	63*	-9	1
Cc1cc(C(=O)COC(=O)c2ccc(O)cc2O)c(C)n1C(C)C	53*	6	·	·	61*	85*
O=C(C[C@H]1CC[C@@H]2[C@H](COC[C@@H](O)CN2Cc2nccs2)O1)NCc1ccc(F)cc1	·	·	·	·	1	·
O=C(Nc1nc2ccccc2s1)c1ccc2sc([C@H]3C[C@H](O)[C@@H](CO)O3)nc2c1	5	4	·	·	55*	·
CC(C)NC(=O)N(C)C[C@@H]1OCCCC[C@H](C)Oc2ccc(NC(=O)Nc3ccc(F)cc3)cc2C(=O)N([C@@H](C)CO)C[C@H]1C	·	·	·	·	-1	·
COc1ccc(/C=N/Nc2ccccn2)cc1OC	0	4	11	37	·	·
Cc1ccc(NC(=O)C[C@H]2CC[C@H]3[C@@H](COc4ccc(NC(=O)C(C)C)cc4C(=O)N3C)O2)cc1	·	·	·	·	-1	·
CCN(CC)S(=O)(=O)c1ccc(C(=O)OCC(=O)N2CCN(C(=O)c3ccco3)CC2)cc1	-7	-3	14	53*	·	-10
CN(C(=O)c1ccco1)c1nc(-c2ccccc2)cs1	19	5	32	76*	44*	130*
C/C(=N/Nc1ccc([N+](=O)[O-])cc1)c1c[nH]c2ccccc12	-3	0	18	27	58*	·
COc1ccc(NC(=O)c2ccc(OC(F)F)cc2)cc1Cl	·	1	10	16	·	63
CC(=O)Nc1ccc(C)c([N+](=O)[O-])c1	1	1	-9	-8	-10	0
CCN(C(=O)c1ccco1)c1nc(-c2ccc(OC)cc2)cs1	21	2	26	48	81*	·
CCC(=O)N1[C@@H](CO)[C@@H](c2ccc(-c3cccnc3)cc2)[C@@H]1CN(CC)C(C)=O	·	·	·	·	-4	·
O=c1c2ccccc2nnn1COc1ccc(Cl)cc1Br	3	1	40	56*	·	33
COc1ccc(C(=O)NNC(=O)c2ccccn2)cc1	6	-7	-68*	-76	·	-84
SMILES	Wnt bcat act	SMARCA2 activ	HSF1 inhib	HSF1 activator	esBAF inh	MITF act
COc1ccc(CNC(=O)C(c2ccc(C)o2)N(C(=O)c2snc(C(N)=O)c2N)c2ccccc2OC)cc1 (stereo unspecified)	-2	-1	19	58*	-1	-14
CO[C@H]1CN(C)C(=O)c2ccc(NC(=O)c3cc(C)on3)cc2OC[C@@H](C)N(C(=O)C2CC2)C[C@@H]1C	·	·	·	·	-1	·
Cc1ccc(OCCn2cnc3ccccc3c2=O)c([N+](=O)[O-])c1	41*	1	26	58*	92*	61
Cc1ccc(C(=O)Oc2cccc(-n3cnnn3)c2)cc1	6	2	2	-6	·	112*
COc1ccc(NC(=O)CSc2nc(C)cs2)c([N+](=O)[O-])c1	46*	0	·	·	31	21
CO[C@@H]1CC[C@@H]2CCOc3c(C#N)cccc3C(=O)N(C)C[C@@H](OC)[C@@H](C)C(=O)N(C)C[C@@H]1O2	·	·	·	·	3	·
COc1ccc(C(=O)COC(=O)c2ccccc2O)c(OC)c1	50*	5	·	·	76*	65
CC(C)(C)c1cnnn1-c1ccc(C=O)cc1	·	-4	10	8	-1	-12
Cc1cc(C)c2c(N)c(C(=O)NC3CC3)sc2n1	·	1	9	22	·	4
CCCN1C[C@H](C)[C@@H](OC)CN(C)C(=O)c2cc(NC(=O)NC3CCCCC3)ccc2OC[C@@H]1C	·	·	·	·	5	·
CCc1nnc(NS(=O)(=O)c2ccc(N/C=C\C(=O)c3cccc(OC)c3)cc2)s1	-2	7.9*	7	1	·	12
CCOc1cc(/C=C2\N=C(SC(C)C(N)=O)N(c3ccc(OC(F)F)cc3)C2=O)ccc1O (stereo unspecified)	-1	-2	-6	4	-6	-6
N#Cc1nc(COc2ccccc2)oc1N1CCCCC1	12	1	8	12	60*	42
O=C(NC[C@H]1[C@@H](c2ccccc2)[C@@H](CO)N1C(=O)C1CC1)NC1CCCC1	·	·	·	·	-3	·
O=C(C[C@@H]1CC[C@H]2[C@@H](COC[C@@H](O)CN2Cc2cccc(F)c2)O1)NCCc1ccncc1	·	·	·	·	0	·
Cc1ccsc1C1Nc2ccccc2-c2nc3ccccc3n21 (stereo unspecified)	19	1	11	40	·	49
Cc1cc(C(=O)N(C)CC2CCCN(CCc3ccc(F)cc3)C2)c(C)o1 (stereo unspecified)	-1	3	1	-13	-6	-13
O=C(CN1CCOCC1)Nc1ccc(-c2nc3ccccc3[nH]2)cc1	·	1	30	56*	·	84*
FC(F)(F)c1nnc(-c2ccccc2)nc1Sc1ccccc1	-2	0	261	260*	-14	-22
COC(=O)c1ccc(COc2cc(C)ccc2C)o1	7	0	13	17	70*	82*
Cc1onc(-c2ccccc2)c1C(=O)NC1CCC(C)CC1 (stereo unspecified)	444*	-2	·	·	-1	6
O=c1[nH]c2ccccc2nc1/C=C/c1ccccc1	?	7	62	99*	·	40
C[C@@H]1CN([C@H](C)CO)C(=O)c2cccc(NS(=O)(=O)c3cccs3)c2O[C@@H]1CN(C)S(=O)(=O)c1ccc(Cl)cc1	·	·	·	·	-2	·
CC(=O)c1cccc(Nc2cc(C)nc3c(C)cc(C)cc23)c1	·	-2	-7	-14	·	3
Cc1cc(C=C(C#N)C#N)c(C)n1-c1ccccc1	·	0	-1	36	46*	44
